Source: PubChem BioAssay (National Center for Advancing Translational Sciences (NCATS))
Sampled rows, rich in hits. Any-hit rate of the full collection: about 7.9%.
HT1080-NT tox: kills 2HG-producing HT-1080-NT fibrosarcoma cells. hit rate 1.6% among 360,000. Potency, µM (doses to about 46.1 µM), for the others: at the highest dose activity, negative = less viability, hits mostly cytotoxic. HT-1080-NT fibrosarcoma viability, CellTiter-Glo ATP luminescence, 48 h;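 note: NT is the 2HG producing partner of a matched IDH1 knockdown line; 0% = DMSO-treated cells and -100% = media-only wells without cells; nearly all actives have a fitted effect of over 55% in size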
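Compounds were tested in concentration-response format on HT-1080-NT cells for 48 hours at 37 degrees C. Cell viability came from CellTiter-Glo luminescence; curves were classified by r2, response magnitude and activity.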
KB-V1 MDR tox: KB-V1 MDR subline cytotoxicity; KB-V1 MDR cells viability, CellTiter-Glo, 72 h; Potency, µM (titrated, usually from 46.1 µM), hits mostly cytotoxic; hit rate 3.4% among 400,000; AID 1347076; note: % is set by controls: 0 for no effect and ±100 for the full control effect; nearly all actives have a fitted effect of over 60% in size
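KB-V1, DMEM (no phenol red) + 10% FBS; cpd pin-transferred, titration series; 72 h, 37 degrees C; CellTiter-Glo, luminescence. Data normalized, curve-fit.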
KB-3-1 tox: kills parental KB-3-1 adenocarcinoma cells | KB-3-1 viability, CellTiter-Glo ATP luminescence, 72 h | Potency, µM (highest dose often 46.1 µM), most hits filed as cytotoxic | hit rate 1.4% among 400,000 | AID 1347075; note: % is set by controls: 0 for no effect and ±100 for the full control effect; nearly all actives have a fitted effect of over 60% in size
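Parental KB-3-1 viability, qHTS format: 72 h compound exposure, 37 °C; CellTiter-Glo; media-only wells and DMSO plates as controls; concentration-effect fits on corrected data.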
MCF10A rereplic: inducers of DNA re-replication in MCF 10A breast cells | Potency, µM (series often up to 46.1 µM), for the others: at the highest dose activity, positive = re-replication, hits mostly activators | MCF 10A DNA re-replication, Hoechst nuclear intensity, 48 h | hit rate 2.9% among 350,000; note: % of control where 0% means no effect; nearly all actives have a fitted effect of over 50% in size
SW480 rerep: inducers of DNA re-replication in SW480 colon cancer cells. SW480 DNA re-replication, Hoechst DNA content imaging, 48 h. Potency, µM (series often up to 46.1 µM), for the others: at the top dose re-replication activation, usual class: activators. hit rate 1.8% among 340,000. AID 624297; note: % of control where 0% means no effect; nearly all actives have a fitted effect of over 55% in size
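First, 250 cells per well were seeded. Next, compound or vehicle (23 nL) was pinned in, plates sat 48 hr at 37 C. Finally Hoechst was added for 40 min before fluorescence scanning.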
HT1080 IDH1KD tx: HT-1080 IDH1 knockdown cell toxicity (counter line) | hit rate 2% among 360,000 | HT-1080 IDH1 knockdown viability, ATP luminescence, 48 h | Potency, µM (highest dose often 46.1 µM), for inactives: at the top dose activity, negative = toxicity, most hits filed as cytotoxic;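 note: 0% = DMSO wells and -100% = cell-free medium wells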
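Assay cells: HT-1080 with IDH1 knockdown, 750 per well, RPMI/5% FBS. Exposure: 48 h at 37 °C following 2 h pre-incubation. Read: CellTiter-Glo luminescence; fitted concentration-response, curve class assigned.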
Numbers without * were called inactive; i = inactive; ? = inconclusive; · = not tested or not shown; [ ] = another dose, or the depositor's remark. Calls come from the whole dose curve; as a rule, active = well fitted curve in the direction sought with a large enough effect; inconclusive = small, poorly fitted or top-dose-only effect, or another doubt; inactive = no such curve, though single readings can be large; an effect the other way counts as inactive or inconclusive. Potency is the fitted concentration of half-maximal effect.

SMILES	HT1080-NT tox	KB-V1 MDR tox	KB-3-1 tox	MCF10A rereplic	SW480 rerep	HT1080 IDH1KD tx
COc1cccc(C(C)(O)c2nc(-c3ccc(S(C)(=O)=O)cc3)cs2)c1 (stereo not given)	-17%	16µM*	18µM*	·	·	-29%
CC(C)(C)C(=O)OCc1cc(=O)n2nc(C3CCCCC3)sc2n1	·	i	i	·	·	·
NC(=S)n1[nH]c(-c2ccc([N+](=O)[O-])cc2)c(N=Nc2cccc([N+](=O)[O-])c2)c1=O	1.5µM*	?	?	-14%	?	0.82µM*
C=CCOc1c(Cl)cc(C(=S)N2CCCC2)cc1OCC	?	9.2µM*	6.5µM*	12µM*	?	9.2µM*
CCOc1ccccc1N1CC(C(=O)NCCC2=CCCCC2)CC1=O (stereo not given)	0%	i	i	-9%	-63%	-3%
CCC(=O)NCCCNc1nc2c(C)cccc2cc1C#N	-6%	?	i	-1%	?	-19%
O=C(O)c1ccc2c(c1)ncn2C1CCCC1	-8%	i	i	5%	-11%	1%
COc1cc(/C=N/N=C(/N)c2nonc2N)cc(Br)c1OCc1ccccc1C	?	i	i	13µM*	1%	?
FC(F)(F)c1cc(-c2ccco2)nc(NCCc2ccccc2)n1	3%	i	i	18µM*	?	17%
Cc1cc(/C=C(\C#N)C(=O)NCC2CCCO2)c(C)n1-c1ccc(Cl)cc1 (stereo not given)	-11%	4.1µM*	i	3%	-13%	?
Nc1nc(CCl)nc(Nc2ccccc2)n1	3.3µM*	?	?	?	6.5µM*	?
Cc1ccc(/C(C#N)=C\c2ccc(N3CCOCC3)o2)cc1	4.5µM*	i	i	-4%	-1%	2µM*
Cc1[nH]c2ccccc2c1N=Nc1ccccc1F	?	?	i	5%	-2%	?
CO[C@H]1CN(C)C(=O)c2ccc(NC(=O)C3CCC3)cc2OC[C@H](C)N(Cc2ccccn2)C[C@@H]1C	18%	i	i	·	·	20%
N#Cc1cc2c(nc1SCC(=O)Nc1sc3c(c1C#N)CCC3)CCCCCC2	3%	i	i	3.3µM*	?	-6%
O=C(NCc1cccs1)c1cc(-c2ccccc2)nc2ccccc12	-4%	?	i	?	2%	-1%
Cc1ccc2nc3c(cc(C(=O)NCC4CCCO4)c(=N)n3CCCOC(C)C)c(=O)n2c1 (stereo not given)	0%	i	i	?	?	-5%
CCOC(=O)CSC1=C(C#N)C(c2ccc3c(c2)OCO3)CC(=O)N1 (stereo not given)	16µM*	?	7.3µM*	?	?	9.2µM*
Cc1ccc(SCc2cc(=O)[nH]c(Nc3nc(C)c4ccc(C)cc4n3)n2)cc1	29%	i	i	1%	-3%	20%
CCNc1ccc(C(=O)OCC(=O)NCc2ccccc2Cl)cc1[N+](=O)[O-]	7%	i	i	?	-6%	5%
Cn1cc(CN2CCN(c3ncccn3)CC2)c(-c2cccc(Cl)c2)n1	-1%	?	i	21µM*	6%	-16%
CCN1CCN(C(=O)c2ccc3c(c2)c(C)c(C)n3Cc2ccccc2)CC1	-2%	i	i	?	-2%	-22%
Cc1nn(-c2ccccc2)c(C)c1C(=O)OCC(=O)N1CCN(S(=O)(=O)c2ccccc2)CC1	17%	?	i	0%	9%	-7%
O=C(N/C(=C\c1ccco1)C(=O)N1CCCC(CO)C1)c1ccccc1 (stereo not given)	8%	i	?	-2%	-4%	13%
O=S(=O)([N-]c1nc2ccccc2nc1-n1cc[n+](Cc2ccccc2)c1)c1ccc(Br)cc1	1%	i	i	18µM*	18µM*	3%
CCN(CC)c1ccc(/C=N/N=C(N)N)c(O)c1	1µM*	?	?	4.1µM*	16µM*	1.6µM*
